Screens: PubChem, National Center for Advancing Translational Sciences (NCATS)
ERK EGF inh: inhibitors of EGF-stimulated ERK signaling pathway; HEK293-V1b, EGF-stimulated phospho-ERK AlphaScreen; Potency, µM (top dose mostly 11.5 µM), for the others: top-dose activity change, negative = inhibition, most hits filed as inhibitors; 130,000 tested, 0.41% active; AID 1454;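 further: plate controls were stimulated vehicle wells for no effect and unstimulated vehicle basal for full effect; nearly all actives have a fitted effect of over 55% in size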
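Stably V1b-transfected HEK293 cells; 30 min compound, then EGF 25 nM final for 5 min at 37C; 10 min lysis; phospho-ERK by AlphaScreen after 5 hr beads at room temperature.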
NPSR antagonist: antagonists of human neuropeptide S receptor cAMP signaling; Q6W5P4; CHO-NPSR cells, cAMP TR-FRET, antagonist mode; Potency, µM (highest dose often 38.3 µM), inactives show at the top dose activity change, negative = inhibition, hits mostly inhibitors; 220,000 tested, 1% active; AID 1461; further: nearly all actives have a fitted effect of over 50% in size
Target sequence (Q6W5P4 whole entry, looked up): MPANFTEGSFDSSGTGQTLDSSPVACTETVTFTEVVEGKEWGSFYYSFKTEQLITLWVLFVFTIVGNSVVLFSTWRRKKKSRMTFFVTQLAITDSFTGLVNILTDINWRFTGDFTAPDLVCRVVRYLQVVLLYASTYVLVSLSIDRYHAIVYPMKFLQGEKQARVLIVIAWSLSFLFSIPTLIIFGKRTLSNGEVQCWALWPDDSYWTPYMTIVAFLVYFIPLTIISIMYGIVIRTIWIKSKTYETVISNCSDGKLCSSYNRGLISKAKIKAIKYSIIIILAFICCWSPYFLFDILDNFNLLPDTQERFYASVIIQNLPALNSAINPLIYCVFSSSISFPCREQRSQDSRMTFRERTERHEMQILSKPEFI
Active calls of the source: *; ? = inconclusive; / = not tested or not shown; ! = not active in a repeat; [ ] = another dose, or the depositor's remark. The sample as a whole holds a higher share of hits than the screen did. The call rests on the fitted dose curve; in most records, active means well fitted curve in the direction sought with a large enough effect; inconclusive means small, poorly fitted or top-dose-only effect, or another doubt; inactive means no such curve, though single readings can be large; an effect the other way counts as inactive or inconclusive. Unless noted, on the % scale 0 is the no-effect control and ±100 the full control effect; potency means the concentration at half of the fitted maximal effect.

SMILES	ERK EGF inh	NPSR antagonist
COc1cccc(NC(=S)N/N=C2/CCCCc3ccccc32)c1	11%	-30%
COc1ccc2sc(/C=C/c3ccccc3O)[n+](C)c2c1	-8%	13µM*
O=C(COC(=O)C1=COCCO1)NCc1ccc(Cl)cc1	0%	3%
O=C(O)/C=C\C(=O)Nc1ccccc1C#Cc1ccc(Br)cc1	/	13µM*
CCc1ccc(C2=NN(c3ccc(S(N)(=O)=O)cc3)C(c3ccc(F)cc3)C2)cc1 (stereo not drawn)	/	10µM*
O=C(Nc1nc(-c2cccs2)c(C(=O)C(F)(F)F)s1)c1ccco1	-9%	10µM*
CC(C)Oc1ccccc1/C=N/Nc1ccccc1[N+](=O)[O-]	13µM*	-23%
COc1ccc(NC(=O)N2CCCC3(CCN(C(=O)c4cnccn4)CC3)C2)cc1	6%	/
O=C(CC(c1ccccc1)c1ccccc1)Nc1ccc(Cl)cn1	/	10µM*
COc1cc(/C=N/NC(=Nc2ccc(C)cc2)c2nc3ccccc3s2)ccc1O	/	10µM*
COc1cccc(N2CCN(c3ncnc4c3[nH]c3ccccc34)CC2C)c1 (stereo not drawn)	14µM*	10µM*
Cn1c(CS(=O)Cc2c(Cl)cccc2Cl)nnc1SCc1c(Cl)cccc1Cl (stereo not drawn)	/	-8%[46.1 µM]
CC(C)(C)CC(=O)Nc1nnc(C(F)(F)F)s1	-6%	5%[46.1 µM]
FC(F)(F)c1cccc(-c2noc(-c3cc(-c4ccccc4)c(C(F)(F)F)s3)n2)c1	9%	/
CCCCOC(=O)C(C)Nc1n[nH]c(=S)[nH]c1=O (stereo not drawn)	/	-11%[46.1 µM]
O=c1c2ccccc2oc2ccccc12	6%	/
O=C(C1=C[C@@H](c2ccc(C(F)(F)F)cc2)C[C@@H](OCc2ccc(CO)cc2)O1)N1CCN(Cc2ccccc2)CC1	-8%[57.5 µM]	?
COc1ccccc1/C=C/C(=O)/C=C/c1ccccc1O	35µM*	?
CCOc1ccc(-n2c(SCc3cc(=O)oc4cc(C)ccc34)nnc2-c2cccnc2)cc1	-2%	0%
CCCCCCOc1ccc(NC(=O)CC2C(=O)N(CC)C(=S)N2Cc2ccco2)cc1 (stereo not drawn)	8%	-48%
COc1ccc2c(c1)-c1nc(/N=C/c3ccccc3O)sc1CC2	9%	12%
CCCCc1ccc(N/C(N)=N/c2nc(C)cc(C)n2)cc1	18µM*	18%[7.67 µM]
O=C(CCNC(=O)c1ccccc1Cl)Nc1cc(C(F)(F)F)ccc1Cl	0%	-3%
C=CCn1c(SCc2ccccc2)nc2scc(-c3ccc(C)o3)c2c1=O	/	0%[46.1 µM]
COc1cccc([C@@H]2Oc3ccc(OC)cc3C[C@H]2OC(=O)Nc2ccc(OC(F)F)cc2)c1	0%	/
SMILES	ERK EGF inh	NPSR antagonist
C=CC1=C(C)C2=NC1=CC1=NC(=CC3=NC(=CC4=NC(=C2)C(C)=C4CCC(=O)O)C(CCC(=O)O)=C3C)C(C=C)=C1C.[Zn]	2%	/
Cc1ccc(-c2nc(NCc3ccco3)c3ccccc3n2)cc1	-5%	-26%
CCOC(=O)c1sc2nc(CC(=O)OC)nc(N3CCN(c4ccc(OC)cc4)CC3)c2c1C	/	32µM*
NNC(=O)c1cc(-c2cccs2)nc2ccccc12	7%[57.5 µM]	-1%
O=c1cc(-c2ccc(O)c(O)c2)oc2cc(OC3OC(CO)C(O)C(O)C3O)cc(O)c12 (stereo not drawn)	3%	/
CCCC(=O)OCCNc1cc(Sc2nccn2C)c2nonc2c1[N+](=O)[O-]	?	10µM*
CC[C@]12CCCN3CCc4c(n(c5ccccc45)C(=O)C1)[C@H]32	-8%	/
O=c1/c(=C\c2cccnc2)sc2nc3ccccc3n12	/	-9%[46.1 µM]
O=C1C=C(Nc2ccc(Cl)cc2)CC(c2ccc(Cl)cc2)C1 (stereo not drawn)	14µM*	?
O=C(NC1CC1)C1=C[C@@H](c2c[nH]c3ccccc23)C[C@@H](OCc2ccc(CO)cc2)O1	-11%[57.5 µM]	-6%
COc1ccc(Oc2ncc3nc(-c4ccc(OC)cc4)c(=O)n(CCC#N)c3n2)cc1	10%	/
COc1ccccc1NC1=C(N2CCCCC2)C(=O)c2ccccc2C1=O	25µM*	10%[46.1 µM]
CCCOc1ccc(N2CC(C(=O)NC3=NCCS3)CC2=O)cc1 (stereo not drawn)	-2%	13%
COc1ccc(S(=O)(=O)Nc2ccccn2)c(C)c1C	/	3%[46.1 µM]
CC(=O)Nc1ccc(NC(=O)C(C)OC(=O)c2ccccc2NS(=O)(=O)c2cccs2)cc1 (stereo not drawn)	0%[57.5 µM]	-57%
COc1ccc2nc(Cl)cc(Cl)c2c1	0%[57.5 µM]	0%
CCOc1cc(/C=N/Nc2nc(N3CCCC3)nc(N3CCCC3)n2)ccc1O	2%	13µM*
Cc1ccccc1NC1=C/C(=N\S(=O)(=O)c2cccs2)c2ccccc2C1=O	/	3.2µM*
CCN1/C(=C/c2ccc3cc(C)ccc3[n+]2CC)Sc2ccccc21	?	10µM*
O=C(c1ccc(F)cc1)C1CCN(CCn2c(=O)[nH]c3ccccc3c2=O)CC1	1%[57.5 µM]	1.6µM*!
O=C1C(Nc2ccccc2)=C(N2CCCCC2)C(=O)c2ccccc21	/	8%[46.1 µM]
Nc1nc(N)nc(COc2ccccc2)n1	-3%	3%
CN(C)CCCN(C(=O)c1ccc(S(=O)(=O)N(C)C)cc1)c1nc2cc3c(cc2s1)OCO3	-11%	-25%
Cc1[nH]c(=S)c(C#N)c(-c2ccco2)c1C(=O)N(C)C	2%	1%
CCc1nnc(NC(=O)CSc2ccc(-c3ccc(F)cc3)nn2)s1	5%	-9%
SMILES	ERK EGF inh	NPSR antagonist
COc1ccc(C(CC(=O)O)NC(=O)COc2cc(C)ccc2C)cc1OC (stereo not drawn)	-6%	-3%
COc1cccc([C@@H]2Oc3ccc(OC)cc3C[C@H]2OC(=O)N[C@H](C)C2CCCCC2)c1	-14%	/
Cc1ccc(-c2nn(-c3ccccc3)cc2/C=N/NC(=O)c2ccc(Br)o2)cc1	/	7.9µM*
Cc1ccc(NC(=O)COC(=O)C2CC(=O)N(Cc3ccccc3)C2)cc1S(=O)(=O)N(C)C (stereo not drawn)	-10%	11%
CCc1ccc(Nc2c([N+](=O)[O-])c(=O)oc3ccccc23)cc1	18µM*	8%
O=C(CCS(=O)(=O)CCN1CCOCC1)NCNC(=O)CCS(=O)(=O)CCN1CCOCC1	7%	4%
CN1/C(=C/C(=O)c2nc(S(C)(=O)=O)ncc2Cl)C(C)(C)c2ccccc21	/	5µM*
Cc1ccc2c(c1)c1ncnc(N3CCOCC3)c1n2C	/	-12%[46.1 µM]
C[C@@H]1Cc2c(O)c(O)cc(O)c2C(=O)O1	9%[57.5 µM]	16%
COc1cc(C#N)c(N=C(SCC#N)N2CCOCC2)cc1OC	-8%	12%
COc1ccc(-c2cn[nH]c2-c2ccc(OCc3ccc(F)cc3)cc2O)cc1OC	?	-51%
COc1ccc(/C=N\Nc2ccc([N+](=O)[O-])cc2[N+](=O)[O-])c(C(=O)O)c1OC	?	27%
COc1ccc(-c2cn[nH]c2-c2ccc(OCc3ccccc3)cc2O)cc1OC	22µM*	-42%
CN(C)S(=O)(=O)c1ccc(-c2csc(N/N=C/c3ccc(O)cc3)n2)cc1	11µM*	13µM*
O=[N+]([O-])c1nn(-c2ccc3c(c2)OCCO3)n(O)c1=Nc1ccc(Cl)cc1	/	-15%[46.1 µM]
COc1ccc(CN(C)C(=S)Nc2ccc(Cl)cc2)cc1	1%	-13%
O=C1NC(=S)S/C1=C\C=C\c1ccc([N+](=O)[O-])o1	?	7.9µM*
